According to PubChem BioAssay (Tox21):
Inconclusive results are not listed. Unmarked numbers belong to inactive results. Calls of active or inactive are those of the source. Calls follow the shape of the full dose curve.

Assay: qHTS assay to identify small molecule agonists or antagonists of the thyroid stimulating hormone receptor (TSHR) signaling pathway - wild type cell line counter screen (AID 1259384)
Conditions: HEK293 wild type, cAMP HTRF counter-screen, stronger effect = higher value; series mostly up to 92.4 µM
Text: U.S. Tox21 Program National Center for Advancing Translational Sciences [NCATS] NIH Chemical Genomics Center [NCGC] U.S. Environmental Protection Agency [EPA] National Institutes of Environmental Health Sciences [NIEHS] National Toxicology Program [NTP] U.S. Food and Drug Administration [FDA] Tox21 Assay Overview: TSHR is the receptor for thyrotropin (thyroid stimulating hormone or TSH), a member of the glycoprotein hormone family. TSH is released by the anterior pituitary gland and is the main regulator of thyroid gland growth and development. Upon binding circulating thyrotropin, a G-protein signal cascade activates adenylyl cyclase and […] cAMP concentration is increased. cAMP is a key second messenger involved extensively in cellular signal transduction pathways associated with the majority of G-protein coupled receptors (GPCRs). The activation of these GPCRs by neurotransmitters, lipids, nucleotides, peptides and hormones results in the activation or the inhibition of plasma membrane-bound adenylate cyclase through heterotrimeric G-proteins. A cell-based TSHR-Hek293 assay can be used to identify TSHR agonists. To eliminate the false positive compounds identified from screening a cell-based TSHR-Hek293 cell line, cAMP assay in a wild type Hek293 cells was used as a counter screening.
Tox21 Assay Protocol Summary: Hek293 cells (wild type) were dispensed at 800 cells/4 uL/well in 1536-well white plates using a Multidrop dispenser. After the assay plates were incubated at a 37 C/5% CO2 incubator for 18 hrs, 23 nL of compounds dissolved in DMSO, positive controls or DMSO only was transferred to the assay plate by a pin tool, followed by 1 ul medium containing Ro20-1724. After 30 min of incubation at room temperature, 2.5 ul/well of cAMP-d2 and 2.5 ul/well of anti-cAMP-cryptate were added respectively into the assay plates using a Flying Reagent Dispenser. The plates were incubated at room temperature for 1 hr. The fluorescence intensity in the plates was measured using an Envision plate reader. Each test compound was measured at 15 concentrations and in triplicates.
% is scaled to controls: 0 for no effect and ±100 for the full control effect.

Compound | outcome | cAMP activity change
CCOC(C(=O)OCCN(C)C)(c1ccccc1)c1ccccc1 | inactive | 
CCCC[P+](CC)(CCCC)CCCC (tested in a mixture with another compound) | inactive | 
CC[N+]1(CCOC(=O)C(O)(c2ccccc2)c2ccccc2)CCCCC1 | inactive | 
CC[N+]1(C)CCCC(OC(=O)C(O)(c2ccccc2)c2ccccc2)C1 (stereo not given) | inactive | 
CC(Oc1cc(Cl)c(Cl)cc1Cl)C(=O)O (stereo not given) | inactive | 
C=C(C)C(=O)OCCCCOC(=O)C(=C)C | inactive | 
CN(C)C(=O)Nc1cccc(OC(=O)NC(C)(C)C)c1 | inactive | 
COP(=O)(OC)OC(Br)C(Cl)(Cl)Br (stereo not given) | inactive | 
C=CCN1C[C@H](C)N([C@H](c2ccc(C(=O)N(CC)CC)cc2)c2cccc(OC)c2)C[C@H]1C | inactive | 
O=C(O)CCCOc1ccc(Cl)cc1Cl | inactive | 
COc1cc(CC(C)N)c(OC)cc1Br (stereo not given) | inactive | 
NC(=S)c1c(Cl)cccc1Cl | inactive | 
CCC1(C2=NCCN2)Cc2ccccc2O1 (stereo not given) | inactive | 
C=CCSSCC=C | inactive | 
CCOC(=O)c1cn2nc(OP(=S)(OCC)OCC)cc2nc1C | inactive | 
CCCCC(CC)COC(=O)c1c(Br)c(Br)c(Br)c(Br)c1C(=O)OCC(CC)CCCC (stereo not given) | inactive | 
O=[N+]([O-])/C=C/c1ccccc1 | inactive | 
O=C(O)c1ccc(=O)[nH]c1 | inactive | 
CC1(C)[C@H](C(=O)O[C@H](C#N)c2cccc(Oc3ccccc3)c2)[C@@H]1C=C(Br)Br | inactive | 
Cc1nnc(-c2ccccc2)c(=O)n1N | inactive | 

Compound | outcome | cAMP activity change
CCCCCCCCCCCCN=C(N)N |  | 1.76% [at 3.27 µM]
COCc1cnc(C2=NC(C)(C(C)C)C(=O)N2)c(C(=O)O)c1 (stereo not given) | inactive | 
CCOP(=S)(OCC)SCSc1cc(Cl)ccc1Cl | inactive | 
OC[P+](CO)(CO)CO | inactive | 
O=C1CC[C@@]2(O)[C@H]3Cc4ccc(O)c5c4[C@@]2(CCN3CC2CC2)[C@H]1O5 | inactive | 
CCN(C(C)=O)c1cccc(-c2ccnc3c(C#N)cnn23)c1 | inactive | 
C[C@]12CC[C@H]3[C@@H](CCC4=CC(=O)CC[C@@H]43)[C@@H]1CC[C@@H]2OC(=O)CCc1ccccc1 | inactive | 
CC(C)c1ccc(NC(=O)N(C)C)cc1 | inactive | 
CC(C)[C@@H](C(=O)O[C@@H](C#N)c1cccc(Oc2ccccc2)c1)c1ccc(Cl)cc1 | inactive | 
CCCCCBr | inactive | 
CC(=O)NNc1ccccc1 | inactive | 
CCCBr | inactive | 
Nc1ccccc1C(=O)OCCc1ccccc1 | inactive | 
O=C=NC1CCCCC1 | inactive | 
COC1CC(=C(c2cccs2)c2cccs2)C[N+](C)(C)C1 (stereo not given) | inactive | 
CON(C)C(=O)Nc1ccc(Cl)cc1 | inactive | 
CC(Cl)C(=O)O (stereo not given) | inactive | 
C=CC(=O)OCC | inactive | 
Oc1cccc(Cl)c1 | inactive | 
C[Si](Cn1cncn1)(c1ccc(F)cc1)c1ccc(F)cc1 | inactive | 
